# Test results: PubChem BioAssay (EPA / NIEHS)
# Several values for one entry are separate records, joined by “and”; a condition that tells them apart may be missing. Identical values can stand only once. Results filed as inconclusive are left out. Activity calls are given as the source filed them. Rule for the calls: active = hit-call score of the fitted dose curve at least 0.9, where 1 is the maximum; inconclusive = response in the unintended direction; inactive = score below 0.9.
# Experiments:
# [1] = target: rat Peripheral-type Benzodiazepine Receptor (PBR), Tspo (gene 24230) (UniProt P16257); experiment: NVS_MP_rPBR: NovaScreen (NVS) Membrane Protein Assay for rat Peripheral-type Benzodiazepine Receptor (PBR) (AID 2283335)
# Chain of rat Peripheral-type Benzodiazepine Receptor (PBR), Tspo (gene 24230) (P16257 whole entry, looked up): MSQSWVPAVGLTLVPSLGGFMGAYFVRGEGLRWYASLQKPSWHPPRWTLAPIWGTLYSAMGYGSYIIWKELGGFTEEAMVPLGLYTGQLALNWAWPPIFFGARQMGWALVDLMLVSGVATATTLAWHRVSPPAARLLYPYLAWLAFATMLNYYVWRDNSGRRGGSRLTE
# Method in brief: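 Competitive displacement of specific radioligand from rat kidney membrane PBR, read by filtration and scintillation after 1 h. Compounds first tested at 25 uM in duplicate, then in concentration series; signal loss relative to DMSO.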
# [2] = target: Estrogen receptor beta (Homo sapiens) (UniProt Q92731); experiment: OT_ER_ERbERb_0480: Odyssey Thera (OT) 8-hour HEK293T Protein-Complementation Assay for Estrogen Receptor-beta/-beta Homodimer (AID 2283357);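 note: active means signal gain over DMSO baseline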
# Chain of Estrogen receptor beta (Homo sapiens) (Q92731 whole entry, looked up, the tested form may be a part): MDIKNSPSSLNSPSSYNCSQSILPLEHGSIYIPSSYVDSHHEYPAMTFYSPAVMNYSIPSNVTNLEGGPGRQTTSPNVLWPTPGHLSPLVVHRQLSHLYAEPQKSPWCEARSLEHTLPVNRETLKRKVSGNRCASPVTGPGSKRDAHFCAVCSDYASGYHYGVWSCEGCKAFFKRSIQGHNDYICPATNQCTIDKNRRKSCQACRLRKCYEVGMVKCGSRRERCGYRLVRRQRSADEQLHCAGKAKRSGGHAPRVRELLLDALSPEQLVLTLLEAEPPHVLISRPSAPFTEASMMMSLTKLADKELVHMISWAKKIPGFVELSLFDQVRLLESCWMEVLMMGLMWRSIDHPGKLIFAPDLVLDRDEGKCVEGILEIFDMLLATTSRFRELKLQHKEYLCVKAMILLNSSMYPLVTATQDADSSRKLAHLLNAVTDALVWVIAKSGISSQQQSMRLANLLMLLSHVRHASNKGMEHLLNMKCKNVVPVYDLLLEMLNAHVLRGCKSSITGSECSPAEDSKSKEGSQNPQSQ
# Method in brief: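 Homodimerization of ER-beta LBD measured by protein-fragment complementation in HEK293T; 8 h dosing; fixed, Draq5 counterstain; fluorescence intensity gain over DMSO baseline, positive fitting direction; laser scanning cytometry.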
# [3] = target: bovine Estrogen Receptor (ER), ESR1 (gene 407238) (UniProt P49884); experiment: NVS_NR_bER: NovaScreen (NVS) Nuclear Receptor Binding Assay for bovine Estrogen Receptor (ER) (AID 2283345);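 note: actives lower the bound radioligand count which means they displace the ER ligand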
# Chain of bovine Estrogen Receptor (ER), ESR1 (gene 407238) (P49884 whole entry, looked up): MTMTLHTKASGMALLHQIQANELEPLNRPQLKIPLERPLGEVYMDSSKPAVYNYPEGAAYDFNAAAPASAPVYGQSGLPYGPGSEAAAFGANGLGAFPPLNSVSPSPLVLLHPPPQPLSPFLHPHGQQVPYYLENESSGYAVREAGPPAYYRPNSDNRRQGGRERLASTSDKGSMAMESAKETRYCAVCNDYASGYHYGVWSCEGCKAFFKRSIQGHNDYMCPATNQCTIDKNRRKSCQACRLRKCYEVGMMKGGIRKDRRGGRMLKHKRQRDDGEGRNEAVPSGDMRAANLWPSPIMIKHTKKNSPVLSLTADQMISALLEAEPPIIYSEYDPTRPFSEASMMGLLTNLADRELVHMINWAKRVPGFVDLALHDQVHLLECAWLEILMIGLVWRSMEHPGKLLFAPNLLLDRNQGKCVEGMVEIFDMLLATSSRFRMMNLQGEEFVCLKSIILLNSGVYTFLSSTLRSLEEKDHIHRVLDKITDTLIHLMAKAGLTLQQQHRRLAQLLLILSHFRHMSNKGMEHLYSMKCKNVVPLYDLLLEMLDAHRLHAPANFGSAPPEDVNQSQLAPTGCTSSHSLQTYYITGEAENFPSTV
# Method in brief: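 Cell-free radioligand binding with receptor from bovine uterine membranes, read by scintillation counting 18 h after dosing. Loss of specific binding was scored against DMSO; primary screen at 25 uM in duplicate, actives then run as concentration series.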
# [4] = target: Estrogen receptor (Homo sapiens) (UniProt P03372); experiment: NVS_NR_hER: NovaScreen (NVS) Nuclear Receptor Binding Assay for human Estrogen Receptor (ER) (AID 2283348)
# Chain of Estrogen receptor (Homo sapiens) (P03372 whole entry, looked up): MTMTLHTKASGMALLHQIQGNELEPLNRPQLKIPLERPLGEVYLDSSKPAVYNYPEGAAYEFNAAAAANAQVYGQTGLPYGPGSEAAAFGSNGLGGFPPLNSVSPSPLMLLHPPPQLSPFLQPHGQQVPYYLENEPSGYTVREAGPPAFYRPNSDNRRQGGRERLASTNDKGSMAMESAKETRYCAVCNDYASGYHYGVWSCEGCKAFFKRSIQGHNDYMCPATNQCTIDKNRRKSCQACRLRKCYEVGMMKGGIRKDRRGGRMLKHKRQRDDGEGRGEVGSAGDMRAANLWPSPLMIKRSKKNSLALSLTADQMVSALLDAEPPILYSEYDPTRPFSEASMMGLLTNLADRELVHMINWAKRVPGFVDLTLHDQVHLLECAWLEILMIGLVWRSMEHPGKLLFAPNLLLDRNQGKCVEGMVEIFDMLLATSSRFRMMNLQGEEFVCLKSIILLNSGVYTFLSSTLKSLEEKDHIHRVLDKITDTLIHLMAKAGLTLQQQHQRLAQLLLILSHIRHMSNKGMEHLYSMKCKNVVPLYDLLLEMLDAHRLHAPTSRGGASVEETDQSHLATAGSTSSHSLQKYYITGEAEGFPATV
# Method in brief: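 MCF7-derived receptor extract, radiolabelled ligand, competitive displacement. Read: scintillation counts at 18 h. DMSO = negative control/baseline. Primary 25 uM duplicate; follow-up concentration–response.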
# [5] = target: T1, Estrogen receptor (Homo sapiens) + Estrogen receptor beta (Homo sapiens) (UniProt P03372+Q92731); experiment: OT_ER_ERaERb_0480: Odyssey Thera (OT) 8-hour HEK293T Protein-Complementation Assay for Estrogen Receptor-alpha/-beta Heterodimer (AID 2283352)
# T1 sequence (P03372 whole entry, looked up, the tested form may be a part): as the sequence (P03372 whole entry, looked up) above
# T1 sequence (Q92731 whole entry, looked up, the tested form may be a part): as the sequence (Q92731 whole entry, looked up, the tested form may be a part) above
# Method in brief: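 Fluorescence increase from reconstituted reporter fragments, quantified by laser scanning cytometer, reflects ER-alpha/ER-beta heterodimer formation in human HEK293T cells. Exposure 8 h; positive-direction fitting against DMSO vehicle.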
# [6] = target: Androgen Receptor/SRC-1 Co-activator, AR (gene 367) (UniProt P10275); experiment: OT_AR_ARSRC1_0960: Odyssey Thera (OT) 16-hour HEK293T Protein-Complementation Assay for Androgen Receptor/SRC-1 Co-activator (AID 2283353);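 note: actives raise the signal above DMSO so potency reflects increased AR and SRC-1 complex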
# Chain of Androgen Receptor/SRC-1 Co-activator, AR (gene 367) (P10275 whole entry, looked up): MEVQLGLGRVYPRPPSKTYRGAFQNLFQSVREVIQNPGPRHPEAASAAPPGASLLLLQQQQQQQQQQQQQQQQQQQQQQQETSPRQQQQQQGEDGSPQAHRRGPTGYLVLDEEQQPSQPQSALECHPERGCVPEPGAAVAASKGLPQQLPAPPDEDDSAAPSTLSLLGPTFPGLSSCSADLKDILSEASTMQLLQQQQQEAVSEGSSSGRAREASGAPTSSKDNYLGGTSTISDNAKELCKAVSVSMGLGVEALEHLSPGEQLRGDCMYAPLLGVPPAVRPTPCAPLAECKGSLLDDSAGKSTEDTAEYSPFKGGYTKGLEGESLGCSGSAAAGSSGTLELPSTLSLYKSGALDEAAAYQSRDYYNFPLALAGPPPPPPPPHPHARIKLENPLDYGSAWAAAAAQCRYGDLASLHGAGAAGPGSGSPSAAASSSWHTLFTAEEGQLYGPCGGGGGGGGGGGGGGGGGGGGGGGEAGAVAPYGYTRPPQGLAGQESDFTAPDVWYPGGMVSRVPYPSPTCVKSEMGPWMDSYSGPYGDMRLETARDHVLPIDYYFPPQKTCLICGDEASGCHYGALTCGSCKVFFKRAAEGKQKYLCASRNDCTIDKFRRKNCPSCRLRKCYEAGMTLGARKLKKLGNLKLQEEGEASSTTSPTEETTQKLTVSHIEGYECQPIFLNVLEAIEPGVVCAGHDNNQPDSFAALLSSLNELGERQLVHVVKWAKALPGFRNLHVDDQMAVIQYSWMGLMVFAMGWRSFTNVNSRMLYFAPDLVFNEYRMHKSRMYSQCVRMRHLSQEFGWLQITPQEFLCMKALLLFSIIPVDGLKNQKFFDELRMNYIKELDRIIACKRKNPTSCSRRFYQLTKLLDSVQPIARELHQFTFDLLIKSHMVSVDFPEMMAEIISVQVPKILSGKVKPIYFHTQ
# Method in brief: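 Endpoint is gain-of-signal N/C fluorescence ratio in the 488 nm channel versus DMSO, from at least 400 cells per image, measured 16 h post-dosing. Cells: HEK293T stably carrying split-Venus AR/SRC-1 complementation constructs.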
# [7] = target: T1, Estrogen receptor (Homo sapiens) + Estrogen receptor beta (Homo sapiens); experiment: OT_ER_ERaERb_1440: Odyssey Thera (OT) 24-hour HEK293T Protein-Complementation Assay for Estrogen Receptor-alpha/-beta Homodimer (AID 2283356);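 note: heteromer of ER alpha and ER beta binding domains; hits raise reporter fluorescence and both agonists and antagonists give an increase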
# Method in brief: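 Fragment complementation between ER alpha (310-547) and ER beta (263-489) ligand-binding domains in HEK293T cells; signal read 24 h post-dosing by laser scanning cytometer. Gain of fluorescence relative to DMSO fitted.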
# NCBI gene 100848466 = experiment: NVS_NR_bPR: NovaScreen (NVS) Nuclear Receptor Binding Assay for bovine Progextron Receptor (PR) (AID 2283343);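 for AC50: actives lower bound radioligand signal below DMSO meaning displacement of the label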
# Method in brief: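 Scintillation counts of bound radioligand were read 18 hours after chemical addition to membranes extracted from bovine uterus. Displacement was scored as loss of signal relative to DMSO controls. Screening began at 25 uM in duplicate.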
# [8] = target: chimpanzee Androgen Receptor (AR), AR (gene 747460) (UniProt O97775); experiment: NVS_NR_cAR: NovaScreen (NVS) Nuclear Receptor Binding Assay for chimpanzee Androgen Receptor (AR) (AID 2283346);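 note: radioligand displacement from AR measured by scintillation counting in a cell-free assay; a loss of bound radioligand signal versus DMSO counts as binding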
# Method in brief: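 Radioligand binding to chimpanzee AR expressed in Sf9/Sf21 cells, cell-free, measured 72 h after dosing by lysate-based scintillation counting. Loss of signal vs DMSO; initial duplicate screen at 25 uM, actives retested in concentration series.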
# PGR (gene 5241) = PGR (gene 5241) (UniProt P06401); experiment: NVS_NR_hPR: NovaScreen (NVS) Nuclear Receptor Binding Assay for human Progestron Receptor (PR) (AID 2283360);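 note: active means loss of bound radioligand signal versus DMSO baseline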
# Chain of PGR (gene 5241) (P06401 whole entry, looked up): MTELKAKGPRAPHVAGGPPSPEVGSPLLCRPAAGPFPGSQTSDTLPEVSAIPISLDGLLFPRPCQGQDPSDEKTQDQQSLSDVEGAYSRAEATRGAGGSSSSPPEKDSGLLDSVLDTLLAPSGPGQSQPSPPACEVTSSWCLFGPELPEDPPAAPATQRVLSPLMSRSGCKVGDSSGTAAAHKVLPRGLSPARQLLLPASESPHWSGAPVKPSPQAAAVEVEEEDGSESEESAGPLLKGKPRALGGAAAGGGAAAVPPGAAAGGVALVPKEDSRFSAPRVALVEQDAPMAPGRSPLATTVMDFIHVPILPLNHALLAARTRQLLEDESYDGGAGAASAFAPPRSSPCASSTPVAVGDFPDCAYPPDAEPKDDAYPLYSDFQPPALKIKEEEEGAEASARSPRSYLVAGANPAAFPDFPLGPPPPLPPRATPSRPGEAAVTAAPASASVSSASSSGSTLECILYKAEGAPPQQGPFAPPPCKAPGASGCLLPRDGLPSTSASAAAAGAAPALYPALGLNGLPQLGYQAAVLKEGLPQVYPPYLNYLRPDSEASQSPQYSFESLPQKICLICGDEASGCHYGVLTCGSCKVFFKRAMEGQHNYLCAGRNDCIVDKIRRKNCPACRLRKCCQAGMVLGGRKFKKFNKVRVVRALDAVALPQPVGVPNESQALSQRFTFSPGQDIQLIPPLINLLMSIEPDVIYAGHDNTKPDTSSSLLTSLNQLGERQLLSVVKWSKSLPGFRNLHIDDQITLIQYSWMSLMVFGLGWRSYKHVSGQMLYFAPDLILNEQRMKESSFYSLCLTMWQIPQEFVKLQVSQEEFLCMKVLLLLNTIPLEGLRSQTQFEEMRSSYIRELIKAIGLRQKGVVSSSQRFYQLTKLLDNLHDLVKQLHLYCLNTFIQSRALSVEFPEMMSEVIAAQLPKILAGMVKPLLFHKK
# Method in brief: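 Cell-free radioligand binding using receptor protein extracted from T47D cells, read by scintillation counting 18 hours after dosing. Loss of signal relative to DMSO baseline indicates displacement; primary screen single concentration 25 uM in duplicate, actives followed in concentration series.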
# [9] = target: rat Glutamate, MK-801 Agonist Site (GluNMDA_MK801), Grin1 (gene 24408) (UniProt P35439); experiment: NVS_LGIC_rGluNMDA_MK801_Agonist: NovaScreen (NVS) Ligand-Gated Ion Channel Assay for rat Glutamate, MK-801 Agonist Site (GluNMDA_MK801) (AID 2283340)
# Method in brief: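 Rat forebrain membrane preparation; MK-801-site radioligand binding read by filtration and scintillation after 1.5 h. Single-point 25 uM duplicate screen, followed by singleton concentration series to 50 uM max; DMSO baseline.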
# [10] = target: Bile acid receptor (Homo sapiens) (UniProt Q96RI1); experiment: NVS_NR_hFXR_Antagonist: NovaScreen (NVS) Nuclear Receptor Binding Assay for human Farnesoid X Receptor Antagonism (FXR) (AID 2283350)
# Chain of Bile acid receptor (Homo sapiens) (Q96RI1 whole entry, looked up): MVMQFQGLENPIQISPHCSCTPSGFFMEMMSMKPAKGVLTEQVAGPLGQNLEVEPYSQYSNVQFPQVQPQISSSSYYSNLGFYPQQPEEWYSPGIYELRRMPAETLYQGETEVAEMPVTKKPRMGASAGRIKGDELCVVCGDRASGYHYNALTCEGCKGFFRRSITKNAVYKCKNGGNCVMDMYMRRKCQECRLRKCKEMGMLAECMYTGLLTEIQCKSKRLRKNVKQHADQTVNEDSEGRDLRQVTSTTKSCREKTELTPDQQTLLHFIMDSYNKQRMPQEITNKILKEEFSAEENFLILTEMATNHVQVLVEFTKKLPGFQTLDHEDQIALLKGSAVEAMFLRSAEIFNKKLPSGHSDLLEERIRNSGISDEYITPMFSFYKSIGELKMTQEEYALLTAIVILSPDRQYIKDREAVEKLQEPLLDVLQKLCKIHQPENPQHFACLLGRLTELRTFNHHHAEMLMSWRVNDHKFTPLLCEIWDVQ
# Method in brief: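 Antagonist-format time-resolved FRET binding assay with extracted human receptor protein, read 1 hour after compound addition. Compounds first screened at 25 uM in duplicate, then actives tested in concentration series, with loss of signal relative to DMSO.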
# [11] = target: human Constitutive Androstane Receptor (CAR), NR1I3 (gene 9970) (UniProt Q14994); experiment: NVS_NR_hCAR_Antagonist: NovaScreen (NVS) Nuclear Receptor Binding Assay for human Constitutive Androstane Receptor Antagonism (CAR) (AID 2283344)
# Chain of human Constitutive Androstane Receptor (CAR), NR1I3 (gene 9970) (Q14994 whole entry, looked up): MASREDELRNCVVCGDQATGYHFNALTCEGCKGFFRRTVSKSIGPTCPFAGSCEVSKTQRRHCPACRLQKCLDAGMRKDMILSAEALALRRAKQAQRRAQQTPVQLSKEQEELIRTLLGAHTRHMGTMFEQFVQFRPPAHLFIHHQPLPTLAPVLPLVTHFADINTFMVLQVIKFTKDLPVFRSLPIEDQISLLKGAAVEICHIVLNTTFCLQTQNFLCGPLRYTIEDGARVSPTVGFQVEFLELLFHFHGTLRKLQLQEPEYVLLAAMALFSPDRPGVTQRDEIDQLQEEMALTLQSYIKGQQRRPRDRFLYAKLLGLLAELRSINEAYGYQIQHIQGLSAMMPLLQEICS
# Method in brief: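 Single 25 uM duplicate primary screen, with concentration-series follow-up on actives. Cell-free binding format run in antagonist mode, TR-FRET signal taken 1 h post-dose; activity is signal loss relative to DMSO.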
# [12] = target: Retinoic acid receptor alpha (Homo sapiens) (UniProt P10276); experiment: NVS_NR_hRAR_Antagonist: NovaScreen (NVS) Nuclear Receptor Binding Assay for human Retinoic Acid Alpha Receptor Antagonism (RAR) (AID 2283358)
# Method in brief: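 Read-out: time-resolved FRET binding signal, 2 h post-dose, cell-free extracted protein. Antagonism scored as signal loss versus DMSO negative control. Primary single-concentration screen at 25 uM in duplicate; concentration series for actives.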
smiles,measurement,setting,value
CCCCCCC(C)OC(=O)COc1nc(F)c(Cl)c(N)c1Cl (stereo unspecified),AC50,[1],3.75 µM (active)
same,outcome,[2],inactive
CCOC(=O)COc1cc(-n2ncc(C(F)(F)F)c(C)c2=O)c(F)cc1Cl,AC50,[1],0.806 µM (active)
same,outcome,[3],inactive
same,outcome,[4],inactive
same,outcome,[5],inactive
same,outcome,[6],inactive
same,outcome,[7],inactive
C[C@]12C[C@H](O)[C@H]3[C@@H](CCC4=CC(=O)CC[C@@]43C)[C@@H]1CC[C@@H]2C(=O)CO,AC50,NCBI gene 100848466,0.875 µM (active)
same,outcome,[3],inactive
same,AC50,[8],4.56 µM (active)
same,outcome,[4],inactive
same,outcome,[5],inactive
same,outcome,[7],inactive
same,outcome,[2],inactive
same,AC50,PGR (gene 5241),0.403 µM (active)
S=C([S-])NCCNC(=S)[S-].[Mn+2],AC50,[1],15.3 µM (active)
same,outcome,[9],inactive
same,outcome,[2],inactive
N#CSCSc1nc2ccccc2s1,AC50,[1],11.1 µM (active) and 9.24 µM (active)
same,outcome,NCBI gene 100848466,inactive
same,AC50,[10],4.96 µM (active)
same,AC50,[6],12.1 µM (active)
same,outcome,[7],inactive
same,outcome,[2],inactive
same,outcome,PGR (gene 5241),inactive
CC1(C)C(C=C(Cl)Cl)C1C(=O)OCc1cccc(Oc2ccccc2)c1 (stereo unspecified),outcome,[1],inactive
same,outcome,NCBI gene 100848466,inactive
same,outcome,[11],inactive
same,outcome,[3],inactive
same,outcome,[4],inactive
same,outcome,[6],inactive
same,outcome,PGR (gene 5241),inactive
CCNc1nc(N)nc(Cl)n1,outcome,[1],inactive
same,outcome,NCBI gene 100848466,inactive
O=C(O)C1(C(=O)Nc2ccc(Cl)cc2Cl)CC1,AC50,[11],9.08 µM (active)
same,outcome,[5],inactive
same,outcome,[6],inactive
same,outcome,[7],inactive
same,outcome,[2],inactive
same,outcome,[12],inactive
same,outcome,PGR (gene 5241),inactive
Cc1nn(C)c(Oc2ccccc2)c1C=NOCc1ccc(C(=O)OC(C)(C)C)cc1,AC50,NCBI gene 100848466,11 µM (active)
same,outcome,[3],inactive
same,outcome,[4],inactive
same,outcome,[5],inactive
same,outcome,[6],inactive
same,outcome,[7],inactive
same,outcome,[2],inactive
same,outcome,PGR (gene 5241),inactive
CC(C)CCCCCCc1ccc(O)cc1,outcome,NCBI gene 100848466,inactive
same,AC50,[3],16.7 µM (active) [middle of 4 runs]
same,AC50,[5],1.36 µM (active) and 1.78 µM (active) and 1.89 µM (active)
same,AC50,[7],2.25 µM (active) and 2.44 µM (active)
same,AC50,[2],836 nM (active) and 1.48 µM (active) and 1.04 µM (active)
c1ccc2[nH]c(-c3cscn3)nc2c1,outcome,[6],inactive
same,outcome,[7],inactive
same,outcome,[2],inactive
O=C(c1ccc(O)cc1O)c1ccc(O)cc1O,AC50,NCBI gene 100848466,16.4 µM (active)
same,AC50,[8],2.73 µM (active)
same,AC50,[4],59.6 nM (active) [middle of 4 runs]
same,AC50,[5],2.03 µM (active) and 1.72 µM (active) and 2.14 µM (active)
same,AC50,[6],10.2 µM (active) and 9.93 µM (active) and 10.7 µM (active)
same,AC50,[7],12.6 µM (active) and 8.31 µM (active) and 9.09 µM (active)
same,AC50,[2],1.6 µM (active) and 1.63 µM (active) and 1.4 µM (active)
same,AC50,PGR (gene 5241),11.2 µM (active)
